Data taken from PubChem BioAssay (Tox21).
Inconclusive results are not listed. Activity calls are given as the source filed them. Unless noted, calls follow the shape of the dose curve; as a rule, active = well fitted curve in the direction sought with a large enough effect in the repeat runs; inconclusive = weak or mixed curves; inactive = no such curve, though single readings can be large; an effect the other way counts as inactive or inconclusive.

Experiments:
[1] = qHTS assay for small molecule agonists of the p53 signaling pathway (AID 651631; calls by dose curve; also: nearly all actives have a fitted effect of over 15% in size)
Summary of the method: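 HCT-116 cells carrying a stable p53 response element–beta-lactamase reporter were plated, rested 5 h at 37 °C, then exposed to compound in DMSO for 16 h at 37 °C; reporter activity was read as FRET substrate fluorescence after 2 h at room temperature.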

[2] = qHTS assay for small molecules that induce genotoxicity in human embryonic kidney cells expressing luciferase-tagged ATAD5 (AID 651632); also: nearly all actives have a fitted effect of over 15% in size
Summary of the method: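 HEK293T cells carrying luciferase-tagged ATAD5 were given compound or DMSO vehicle and incubated 16 hr at 37C, 5% CO2. Luciferase activity was read after 30 min at room temperature with Amplite; a rise signals genotoxic stress.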

[3] = qHTS assay for small molecule agonists of the p53 signaling pathway - cell viability (AID 651633; calls by dose curve; also: series mostly up to about 83 µM; nearly all actives have a fitted effect of over 30% in size)
Summary of the method: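 Viability counter-read: CellTiter-Glo luminescence (30 min, room temperature) in the same p53RE-bla plates. These plates had been exposed to compounds for 16 h at 37 C.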

[4] = qHTS assay for small molecules that induce genotoxicity in human embryonic kidney cells expressing luciferase-tagged ATAD5 - cell viability (AID 651634; calls by dose curve; also: nearly all actives have a fitted effect of over 25% in size)
Summary of the method: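 HEK293T cells carrying luciferase-tagged ATAD5, 2,000 cells/well, exposed to compound for 15.5 hr at 37C. Viability read as live-cell protease activity by CellTiter-Fluor fluorescence after 30 min at 37C.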

[5] = qHTS assay for small molecule disruptors of the mitochondrial membrane potential - cell viability (AID 720634; calls by dose curve;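 also: human HepG2 liver cancer cells; series mostly up to about 83 µM; nearly all actives have a fitted effect of over 20% in size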)
Summary of the method: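 HepG2 cells, 2,000 per well, attached overnight, then treated 1 hr at 37 C, 5% CO2. Viability read as ATP by CellTiter-Glo luminescence after 30 min at room temperature. Read in the same wells as the m-MPI membrane-potential dye assay.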

[6] = qHTS assay to test for compound auto fluorescence at 590 nm (red) in HepG2 cells (AID 720674)
Summary of the method: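 Red autofluorescence (Ex/Em 540/590 nm, Rose Bengal sodium equivalents) was measured in HepG2 cells, 2,000 per well in MEM plus 10% FBS, plated overnight at 37 C. Readings were taken 1 hr after adding 23 nL compound or DMSO, at 37 C and 5% CO2.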

[7] = qHTS assay to test for compound auto fluorescence at 535 nm (green) in HepG2 cells (AID 720675)
[8] = qHTS assay to test for compound auto fluorescence at 460 nm (blue) in HEK293 cells (AID 720678)
Summary of the method: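 Intrinsic compound fluorescence is recorded in live HEK293 cultures after overnight incubation at 37C, 5% CO2, using excitation 405 nm and emission 460 nm. Values are referenced to triamterene.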

[9] = qHTS assay to test for compound auto fluorescence at 590 nm (red) in HEK293 cells (AID 720679)
Summary of the method: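 Red autofluorescence, HEK293 cells: 2,000 cells/well; attach 4-5 hr 37C; add 23 nL cpd or DMSO; incubate o/n 37C 5% CO2; read Ex540/Em590; Rose Bengal sodium reference.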

Measured: Potency

CCOC(=O)C1=C[C@@H](OC(CC)CC)[C@H](NC(C)=O)[C@@H](N)C1
inactive: all assays above

Cc1nc(NS(=O)(=O)c2ccc(N)cc2)nc(C)c1Br
inactive: all assays above

O=C(NNCS(=O)(=O)O)c1ccncc1
inactive: all assays above

CCCC(=O)N1CCCN(c2nc(N)c3cc(OC)c(OC)cc3n2)CC1
inactive: all assays above

CCN(CC)CCOC(=O)c1cccnc1
inactive: all assays above

CO[C@@]1(NC(=O)C2SC(=C(C(N)=O)C(=O)O)S2)C(=O)N2C(C(=O)O)=C(CSc3nnnn3C)CS[C@@H]21 (stereo partly drawn)
inactive: all assays above

Nc1c(Br)cc(Br)cc1CNC1CCC(O)CC1 (stereo not drawn)
inactive: all assays above

CCOC(=O)O[C@]1(C(=O)COC(=O)CC)CC[C@H]2[C@@H]3CCC4=CC(=O)C=C[C@]4(C)[C@H]3[C@@H](O)C[C@@]21C
inactive: all assays above

Cc1cccc(C)c1NC(=O)NC1=CCCN1C
inactive: all assays above

C[C@]12CC[C@@H]3c4ccc(OS(=O)(=O)O)cc4CC[C@H]3[C@@H]1CCC2=O
inactive: all assays above

COc1cc2c(cc1OC)CC(=O)N(CCCN(C)C[C@H]1Cc3cc(OC)c(OC)cc31)CC2
inactive: all assays above

O=C(Cc1cccs1)N[C@@H]1C(=O)N2C(C(=O)[O-])=C(C[n+]3ccccc3)CS[C@H]12
inactive: all assays above
